Drawing on PubChem BioAssay (NCI), this text covers growth inhibition for 40 compounds.

This is part of a sample that, as a whole, favours compounds with a hit. Of some 79,000 tested, about 15% had one in any assay. A number with no mark means an inactive call. Cut-off read from the data, not from the text of the source: active = growth inhibition above about 70%; inactive = the rest.

The nature of this test: NCI Yeast Anticancer Drug Screen. Data for the cln2 rad14 strain (AID 165).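 Note: 0% = growth equal to vehicle treated cultures.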 The note with it: S. cerevisiae cln2 rad14 strain, at 50.0 µM, stronger effect = higher value. A digest of the protocol: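 Test compounds were added to cln2 rad14 yeast cultures; inhibition of growth was then determined by comparison with vehicle treatment.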
As for `Cc1ccc(C(N)=O)cc1`, the growth inhibition is -31.1%.
Under `O=C1CC2(CCN(Cc3ccccc3)CC2)C(=O)N1N1CCCCC1` stands 41.9%; under `O=[N+]([O-])c1ccc(SN2CCCCC2CC2CCCCC2)c([N+](=O)[O-])c1` (stereo not given), -2.25%.
Turning to `O=P(OC1=NCCN1Cc1ccccc1)(OC1=NCCN1Cc1ccccc1)N1CC1`, the growth inhibition is 32.4%.
Consider `Nc1ccc(N(C(=O)c2ccccc2)C(=O)c2ccccc2)c(-c2ccccc2)c1`, for which the growth inhibition was 3.35%.
On to `C[C@@H](CC(=O)O)OC1OC(COC(=O)C(C)(C)C)C(OC(=O)C(C)(C)C)C(OC(=O)C(C)(C)C)C1OC(=O)C(C)(C)C` (stereo not given in full), for which the growth inhibition was 7%.
On to `OCCNCc1cccc(-c2ccccc2)c1O`, for which the growth inhibition was -18.8%.
Consider `Cc1ccc2cccnc2c1`, for which the growth inhibition was 11.2%.
With `NCCNC(=O)c1ccccc1`, the growth inhibition was 17.3%.
Turning to `COC(=O)N1N=C(c2ccccc2)C(C(=O)OC)(C(=O)OC)c2ccccc21`, the growth inhibition was 16.6%.
On to `CCOP(=O)(OCC)C(Cc1cn(S(=O)(=O)c2ccc(C)cc2)cn1)C(=O)O` (stereo not given), for which the growth inhibition was 16.2%.
Regarding `O=C(O)c1cc(C(=O)O)nc(C(=O)O)c1`, the growth inhibition is -29.9%.
For `NC(=O)N/N=C/c1ccccc1N`, the growth inhibition was -22.1%.
Under `O=C(O)C1OCOC2C(CO)OCOC12` (stereo not given) stands -29.9%; under `CC(C)(C)/C(=N\O)c1ccccc1`, -8.05%; under `CN(C)CCN(C)CC(C)(C)C(=O)/C=C/c1ccccc1`, -5.95%.
With `CC(c1ccccc1)C1(C)NC(=O)NC1=O` (stereo not given), the growth inhibition is -4.1%.
Next, `CC(=O)OCCn1c([N+](=O)[O-])cnc1/C=[N+](/C)[O-]`: 1.9%; `CSc1nc(C)cc(Nc2ccc(O)c(CN3CCOCC3)c2)n1`: -33.1%.
On to `O=C(Nc1cccc(F)c1)Oc1ccc(OCc2ccccc2)cc1`, for which the growth inhibition is 8.7%.
Under `Cc1nc2ccccn2c1N=Nc1ccc(C(=O)NN)cc1` stands 10.8%; under `CC1(C)c2ccccc2C(=O)C12CCC(=O)CC2`, 26.4%; under `O=C1C(=S)Nc2cccc(F)c21`, -3.65%.
On to `COc1ccccc1OC(=O)Nc1ccc(S(=O)(=O)N(C)C)cc1`, for which the growth inhibition was 4.1%.
As to `N#Cc1ccccc1NC(=O)Nc1ccc(Cl)cc1Cl`, the growth inhibition is -0.25%.
Take `Cc1nn(C(=O)c2ccc(Cl)cc2)c2c1C(c1ccc(Cl)cc1)SC(N)=N2` (stereo not given): the growth inhibition was -24.9%.
For the compound `CC1CCCC(=O)CC1` (stereo not given), the growth inhibition is 16.3%.
For `CC(C)(C)c1ccc(OS(=O)(=O)c2ccccc2)c(Cl)c1`, the growth inhibition was -14.1%.
As for `CCCCOC(=O)CC1CCCCC1`, the growth inhibition is -6.1%.
For the compound `COc1ccc(OC(=O)Nc2cccc(C(C)=O)c2)cc1`, the growth inhibition was 1.8%.
`OC12CC/C(=N/OCc3ccccc3)CC1c1ccccc12` (stereo not given): the growth inhibition is -16%.
On to `CC(C)(C)NC(=O)NCCCCCCNC(=O)NC(C)(C)C`, for which the growth inhibition was -27.9%.
Take `c1ccc(P(CCCP(c2ccccc2)c2ccccc2)c2ccccc2)cc1`: the growth inhibition was 38.4%.
For the compound `CC(=O)NC(C=O)OCC=O` (stereo not given), the growth inhibition is 0.55%.
For `CCCc1nc2c([nH]1)c(=O)n(C)c(=O)n2C`, the growth inhibition is 9.85%.
Take `CC(=O)NOCC1NC(=O)C(CONC(C)=O)NC1=O` (stereo not given): the growth inhibition is -3.4%.
In the case of `CCN=C(N)CSS(=O)(=O)O`, the growth inhibition is -4.6%.
Take `CCOc1ccc2c(c1)C(C)(C)CCC2(C)C`: the growth inhibition is -38.5%.
Under `CC(C)(C)NC(=O)C12C3C4C1C1C2C3C41C(=O)NC(C)(C)C` (stereo not given) stands -39.7%; under `O=C1c2ccccc2-c2ccc(N3C(=O)c4c(Br)c(Br)c(Br)c(Br)c4C3=O)cc21`, -36.8%.
